Shown are actives, neighbours in structure and some others; about 3.9% of the full set was active somewhere.
BoNT A protease: BoNT/A light chain protease inhibitors, primary screen, biochemical, flow cytometry, MLPCN library. inhibition, % at 10 µM. hit rate 0.17% among 360,000. multiplex microsphere protease substrate cleavage. AID 588499, 2011; further: plate controls were buffer without enzyme for full effect and enzyme alone for no effect
Vc quorum ag: inducers of Vibrio cholerae quorum light production without autoinducers, primary screen, BH1578 luxS cqsA deficient, single point; V. cholerae BH1578 lux reporter, luminescence, 6 h; AID 588436, 2011; activation, % at 18.7 µM; hit rate 0.16% among 350,000; in the data active means activation mostly above about 9.7%, no sharp cut-off; inconclusive means no clear call, values can overlap the other calls; inactive means mostly below about 3.7%
MazF activator: activators of E. coli MazEF toxin-antitoxin RNase, primary screen, biochemical, fluorescence, uHTS; Endoribonuclease toxin MazF (Escherichia coli (strain K12)), P0AE70; FAM/BHQ RNA-DNA oligo cleavage fluorescence, 5 h; activation, % at 20 µM; hit rate 0.32% among 350,000; in the data active means activation above about 50%
BoNT-F LC inh: BoNT/F light chain protease inhibitors, primary screen, biochemical, flow cytometry, MLPCN library; hit rate 0.22% among 360,000; Multiplex microsphere protease cleavage assay; inhibition, % at 10 µM; in the data active means inhibition above about 35%, passing the limit was not always enough; inconclusive means no clear call, values can overlap the other calls; further: plate controls were buffer without enzyme for full effect and enzyme alone for no effect
Anthrax LF prot: Bacillus anthracis LF protease inhibitors, primary screen, biochemical, multiplex microsphere, MLPCN library; Lethal factor (Bacillus anthracis), P15917; multiplex microsphere protease cleavage assay; inhibition, % at 10 µM; hit rate 0.12% among 360,000; AID 588501, 2011; further: plate controls were buffer without enzyme for full effect and enzyme alone for no effect
Target sequence (P15917 whole entry, looked up): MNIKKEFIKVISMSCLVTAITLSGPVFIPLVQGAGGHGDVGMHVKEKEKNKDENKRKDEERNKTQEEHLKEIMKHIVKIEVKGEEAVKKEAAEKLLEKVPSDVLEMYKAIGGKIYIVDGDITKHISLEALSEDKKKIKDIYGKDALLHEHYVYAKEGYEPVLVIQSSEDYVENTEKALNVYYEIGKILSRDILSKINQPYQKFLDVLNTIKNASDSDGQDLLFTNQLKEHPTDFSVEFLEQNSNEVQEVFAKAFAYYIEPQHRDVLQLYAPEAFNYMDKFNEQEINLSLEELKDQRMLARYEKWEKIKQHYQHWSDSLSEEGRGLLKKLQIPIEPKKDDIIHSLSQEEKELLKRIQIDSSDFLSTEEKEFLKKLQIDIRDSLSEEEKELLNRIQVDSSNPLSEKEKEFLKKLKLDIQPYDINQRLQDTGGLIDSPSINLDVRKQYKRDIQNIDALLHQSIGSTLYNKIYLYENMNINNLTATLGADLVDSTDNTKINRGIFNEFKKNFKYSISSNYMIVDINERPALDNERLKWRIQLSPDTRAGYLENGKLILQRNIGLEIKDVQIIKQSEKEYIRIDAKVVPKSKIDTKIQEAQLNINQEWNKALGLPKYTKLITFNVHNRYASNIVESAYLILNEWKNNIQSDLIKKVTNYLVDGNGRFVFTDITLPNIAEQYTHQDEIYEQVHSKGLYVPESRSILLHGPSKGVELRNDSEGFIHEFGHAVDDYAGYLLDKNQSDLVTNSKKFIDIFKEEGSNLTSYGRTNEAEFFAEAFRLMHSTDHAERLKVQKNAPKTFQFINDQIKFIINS
Bead autofluor: compound fluorescence in toxin protease inhibitor counterscreen; compound autofluorescence counterscreen, microsphere flow cytometry; hits give high values; fluorescence intensity (concentration not given with the values); hit rate 3.1% among 360,000; in the data active means fluorescence intensity above about 16000; inconclusive means no clear call, values can overlap the other calls
* = called active by the depositor. Unless noted, no stated cut-off is given here; in the data, active means inhibition above about 30%; inconclusive means no clear call, values can overlap the other calls; inactive means below that.

`O=C(CCC(F)(F)F)N1CCCC(N2CCN(c3cccc(Cl)c3)CC2)C1` (centres undefined) gave BoNT A protease -1, Vc quorum ag -1, MazF activator 2, BoNT-F LC inh inconclusive, Anthrax LF prot 19 and Bead autofluor 3738.
Screening Cc1onc(-c2ccccc2Cl)c1C(=O)N1CC(C)OC(C)C1 (centres undefined) returned BoNT A protease inconclusive, Vc quorum ag inactive, MazF activator 5, BoNT-F LC inh -3, Anthrax LF prot -6 and Bead autofluor 23411*.
Screening Cn1c(SCC(=O)Nc2cccc(F)c2)nc2c(c1=O)SCC2 returned BoNT A protease 0, Vc quorum ag 0, MazF activator 2, BoNT-F LC inh 4, Anthrax LF prot 2 and Bead autofluor 5227.
O=C1C=C(c2c(O)ccc3ccccc23)c2ccccc2C1=O was read as BoNT A protease 1, MazF activator 80*, BoNT-F LC inh 29, Anthrax LF prot -10 and Bead autofluor 4403.
COC(=O)N/N=C\c1ccc(-c2cc(Cl)c(Cl)cc2Cl)o1 was read as BoNT A protease 1, Vc quorum ag 0, MazF activator 55*, BoNT-F LC inh 8, Anthrax LF prot -2 and Bead autofluor 10447.
O=c1oc2cc(OCc3nn[nH]n3)ccc2c2c1CCCC2 was read as BoNT A protease 7, Vc quorum ag 2, MazF activator 2, BoNT-F LC inh 12, Anthrax LF prot -5 and Bead autofluor 18827*.
For Cc1ccc(C2/C(=C(/O)c3ccccc3)C(=O)C(=O)N2CCN2CCOCC2)o1 (centres undefined) the results were BoNT A protease 1, Vc quorum ag inactive, MazF activator 0, BoNT-F LC inh 1, Anthrax LF prot -2 and Bead autofluor 20379*.
O=C1NC[C@H](CCCCN2C[C@H](Cc3ccccc3)N(CCc3ccc(O)cc3)C(=O)C2=O)N(CCC2CCCCC2)C1=O was read as BoNT A protease 0, BoNT-F LC inh -11, Anthrax LF prot -2 and Bead autofluor 5272.
`COc1ccc(CC(=O)Nc2ccc(C(=O)Nc3ccccc3C(=O)O)cc2)cc1OC` gave BoNT A protease 0, Vc quorum ag inactive, MazF activator -2, BoNT-F LC inh 4, Anthrax LF prot -2 and Bead autofluor 2551.
COc1ccc2c(c1)C(c1cccs1)=NNC(c1ccncc1)=N2 was read as BoNT A protease 1, Vc quorum ag inactive, MazF activator 242*, BoNT-F LC inh 0, Anthrax LF prot -7 and Bead autofluor 4054.
Screening Cc1ccc(C)n1-c1nccc(-c2cccs2)n1 returned BoNT A protease 4, Vc quorum ag 1, MazF activator -2, BoNT-F LC inh 4, Anthrax LF prot -3 and Bead autofluor 21459*.
COc1ccc(NC(=O)CN2CCC(NC(=O)C3CCCCC3)CC2)cc1 was read as BoNT A protease 0, Vc quorum ag inactive, MazF activator -9, BoNT-F LC inh -2, Anthrax LF prot -1 and Bead autofluor 23189*.
For O=C(c1ccco1)N(Cc1ccccc1)Cc1ccccn1 the results were BoNT A protease 0, Vc quorum ag 0, MazF activator 6, BoNT-F LC inh 2, Anthrax LF prot -5 and Bead autofluor 4229.
Screening Oc1ccccc1C1=Nc2ccccc2N=C(c2ccco2)C1 returned BoNT A protease 0, Vc quorum ag inactive, MazF activator 56*, BoNT-F LC inh -5, Anthrax LF prot -5 and Bead autofluor 9950.
c1ccc(CSc2nnnn2-c2ccccc2)cc1 was read as BoNT A protease -1, Vc quorum ag 2, MazF activator -1, BoNT-F LC inh -6, Anthrax LF prot -4 and Bead autofluor 9762.
For CCn1c(CNC(=O)c2cccs2)nnc1SCC(=O)Nc1ccc(Cl)cc1 the results were BoNT A protease -2, Vc quorum ag inactive, MazF activator 2, BoNT-F LC inh -5, Anthrax LF prot -5 and Bead autofluor 17189*.
Screening CCOC(=O)CSc1nnnn1-c1cc(OC)ccc1OC returned BoNT A protease 0, Vc quorum ag inactive, MazF activator 1, BoNT-F LC inh 0, Anthrax LF prot -2 and Bead autofluor 16299*.
Screening COc1ccc(C(=O)Nc2nc(C)c(C(C)=O)s2)cc1S(=O)(=O)N1CCOCC1 returned Vc quorum ag 0 and MazF activator 69*.
For CCc1ccc2nc(N3C(=O)C(O)=C(C(=O)c4ccco4)C3c3cccs3)sc2c1 (centres undefined) the results were BoNT A protease 0, Vc quorum ag -1, MazF activator 79*, BoNT-F LC inh -20, Anthrax LF prot -12 and Bead autofluor 3408.
Screening C[C@]1(O)CC(=O)C=C[C@H]1Nc1ccccc1 returned BoNT A protease 0, Vc quorum ag 0, MazF activator 5, BoNT-F LC inh -4, Anthrax LF prot 0 and Bead autofluor 3884.
For CC1CN(C(=O)c2ccc(NS(=O)(=O)c3ccc(C(C)(C)C)cc3)cc2)CC(C)O1 (centres undefined) the results were BoNT A protease -1, Vc quorum ag 0, MazF activator -1, BoNT-F LC inh 5, Anthrax LF prot 4 and Bead autofluor 6207.
For CC1CCC2C(=O)N(c3ccc(Cc4ccncc4)cc3)C(=O)C2C1 (centres undefined) the results were BoNT A protease 0, Vc quorum ag 0, MazF activator -4, BoNT-F LC inh -5, Anthrax LF prot -4 and Bead autofluor 4485.
Screening N=c1c(S(=O)(=O)c2ccccc2)cc2c(=O)n3ccccc3nc2n1CCCN1CCOCC1 returned BoNT A protease 1, Vc quorum ag 0, MazF activator 28, BoNT-F LC inh 0, Anthrax LF prot -8 and Bead autofluor 3900.
`N#Cc1ccsc1NC(=O)COC(=O)c1cc2ccccc2cc1O` gave BoNT A protease 0, Vc quorum ag 0, MazF activator 10, BoNT-F LC inh -2, Anthrax LF prot 3 and Bead autofluor 2578.
`O=C(CN1C(=O)COc2ccc(Cl)cc21)Nc1ccc2c(c1)OCCO2` gave BoNT A protease inconclusive, Vc quorum ag 0, MazF activator 6, BoNT-F LC inh -6, Anthrax LF prot 1 and Bead autofluor 17358*.
`O=C1[C@@H]2[C@H](Cc3ccc(O)cc3)N[C@]3(C(=O)Nc4ccccc43)[C@@H]2C(=O)N1c1ccc(F)cc1` gave BoNT A protease -1, Vc quorum ag inactive, BoNT-F LC inh 2, Anthrax LF prot 15 and Bead autofluor 9543.
For COC(=O)CSc1ncc(S(=O)(=O)c2ccccc2)c(=O)[nH]1 the results were BoNT A protease -1, Vc quorum ag inactive, MazF activator 5, BoNT-F LC inh 9, Anthrax LF prot 4 and Bead autofluor 3744.
